We go through nine molecules from PubChem BioAssay (NCI).

About 83,000 compounds went through this panel and 20% of them were active in at least one assay; those are over-represented in the sample as a whole.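 Activity criterion: percent growth below 10, measured after cells in 96-well plates were exposed to a single compound concentration for 48 hours.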 Values without a mark were called inactive. Activity calls are given as the source filed them.

Some test systems named below: SR leukemia; RPMI-8226 leukemia; OVCAR-8 ovarian; OVCAR-5 ovarian; OVCAR-4 ovarian; SK-OV-3 ovarian; IGROV1 ovarian; OVCAR-3 ovarian; HS 578T breast; NCI/ADR-RES ovarian; T-47D breast; MDA-MB-435 melanoma; SW-620 colon; MCF7 breast; HCT-116 colon; HCC-2998 colon; KM12 colon; BT-549 breast.
Common to all, as to assay: NCI-60 one-dose screen, 48 h (100 = growth as untreated, 0 = no growth, -100 = all killed)
Holding throughout (details): 10 µM unless noted

Turning to `Cc1ccccc1-n1c(C)nc2cc(NC(=O)c3ccc(Cl)cc3)ccc2c1=O`, the growth with SR leukemia was 73.7%; with RPMI-8226 leukemia it was 44.6%; in the assay on OVCAR-8 ovarian, 84%; in the assay on OVCAR-5 ovarian, 75.9%; with OVCAR-4 ovarian, 30.1%; in the assay on SK-OV-3 ovarian it was 83.2%. The growth in the assay with IGROV1 ovarian is 78.6%; in the assay on OVCAR-3 ovarian, 58.9%; in the assay with HS 578T breast, 82.1%; with NCI/ADR-RES ovarian, 82.4%; in the assay with T-47D breast, 29%; in the assay with MDA-MB-435 melanoma it was 43.7%. Besides, the growth with SW-620 colon was 86%; in the assay on MCF7 breast it was 57.8%; in the assay on HCT-116 colon, 74.8%; in the assay with HCC-2998 colon, 80.9%; in the assay on KM12 colon, 76.6%.
As for `COc1cc(-c2nn(-c3ccc(NC(=O)c4ccc(Cl)c(Cl)c4)cc3)cc2-c2ccncc2)ccc1Cl`, the growth with SR leukemia was 11.3%; in the assay with RPMI-8226 leukemia, 4.1% (active); in the assay with OVCAR-8 ovarian, 31.4%; with OVCAR-5 ovarian, 81.8%; in the assay on OVCAR-4 ovarian, 57%; in the assay with SK-OV-3 ovarian, 94.4%. Further, the growth with IGROV1 ovarian was 96.3%; in the assay with OVCAR-3 ovarian it was 68.4%; in the assay with HS 578T breast, -23.7% (active); with NCI/ADR-RES ovarian, 72.5%; in the assay with T-47D breast it was 64.9%; in the assay on MDA-MB-435 melanoma it was 86.2%. The growth in the assay on SW-620 colon was 48.6%; in the assay on MCF7 breast, 60.6%; in the assay with HCT-116 colon, 25%; in the assay with HCC-2998 colon, 48.3%; with KM12 colon, 25.1%.
For `COc1cc2ncnc(-n3ncc4cc(NC(=O)Nc5ccccc5)ccc43)c2cc1OC`, the growth was 26.6% with SR leukemia; 15.6% in the assay on RPMI-8226 leukemia; 50.1% in the assay on OVCAR-8 ovarian; 24.7% in the assay on OVCAR-5 ovarian; 7.2% (active) in the assay with OVCAR-4 ovarian; 3.75% (active) with SK-OV-3 ovarian. The growth in the assay on IGROV1 ovarian is 5.95% (active); in the assay with OVCAR-3 ovarian, 36.1%; in the assay with HS 578T breast, -18.9% (active); in the assay with NCI/ADR-RES ovarian, 39.2%; in the assay with T-47D breast, -7.28% (active); in the assay with MDA-MB-435 melanoma it was 31.6%. The growth was 49.5% in the assay on SW-620 colon; -20.3% (active) in the assay with MCF7 breast; 6.38% (active) in the assay on HCT-116 colon; 34.1% in the assay on HCC-2998 colon; 4.62% (active) with KM12 colon.
With `COc1ccc(-c2nc(SCC(C)C)nc(Nc3ccc(C)cc3)c2C#N)cc1`, the growth in the assay with SR leukemia is 44.3%; in the assay with RPMI-8226 leukemia, 73.2%; in the assay with OVCAR-8 ovarian, 72.3%; with OVCAR-5 ovarian, 86.4%; in the assay on OVCAR-4 ovarian, -50.4% (active); with SK-OV-3 ovarian it was 73.7%. Besides, the growth with IGROV1 ovarian is 59.5%; with OVCAR-3 ovarian it was 33.8%; in the assay on HS 578T breast it was 42.6%; with NCI/ADR-RES ovarian, 72.7%; in the assay on BT-549 breast it was 85.8%; in the assay with MDA-MB-435 melanoma, 86.7%. Moreover, the growth in the assay on SW-620 colon is 54.4%; in the assay with MCF7 breast, 70.3%; in the assay on HCT-116 colon it was 33.5%; in the assay on HCC-2998 colon, 92.5%; in the assay with KM12 colon, 80.8%.
With `COC(=O)c1ccc2[nH]c(O)c(C(=Nc3ccc(N(C)C(=O)CN4CCN(C)CC4)cc3)c3ccc(CCO)cc3)c2c1`, the growth was 6.7% (active) in the assay on SR leukemia; 30.8% in the assay with RPMI-8226 leukemia; 64.5% in the assay on OVCAR-8 ovarian; 80.6% in the assay with OVCAR-5 ovarian; 56.6% in the assay on OVCAR-4 ovarian; 39.7% in the assay with SK-OV-3 ovarian. Further, the growth was 16.5% in the assay with IGROV1 ovarian; 52.5% with OVCAR-3 ovarian; 23.9% in the assay with HS 578T breast; 104% with NCI/ADR-RES ovarian; 20.6% in the assay with BT-549 breast; 60.8% with MDA-MB-435 melanoma. Further, the growth in the assay on SW-620 colon was 27.9%; in the assay with MCF7 breast, 26.3%; with HCT-116 colon, 9.37% (active); in the assay on HCC-2998 colon it was 53.2%; with KM12 colon, 18.5%.
Regarding `COc1cc2c(c3c1c(=O)c1cccc(F)c1n3C)C=CC(C)(C)O2`, the growth is 48.8% in the assay with SR leukemia; 64.7% with RPMI-8226 leukemia; 85.2% with OVCAR-8 ovarian; 101% with OVCAR-5 ovarian; 101% in the assay with OVCAR-4 ovarian; 110% in the assay with SK-OV-3 ovarian. Further, the growth is 75.4% with IGROV1 ovarian; 117% with OVCAR-3 ovarian; 101% in the assay on HS 578T breast; 83.9% in the assay with NCI/ADR-RES ovarian; 100% in the assay on BT-549 breast; 94.9% in the assay with MDA-MB-435 melanoma. Moreover, the growth in the assay on SW-620 colon was 113%; with MCF7 breast, 44.6%; in the assay with HCT-116 colon it was 92.8%; with HCC-2998 colon it was 101%; with KM12 colon, 76.6%.
Regarding `CCCCCCCCCCCCOC(=O)/C=C\C(=O)NC(N)=O`, the growth is 3.65% (active) in the assay on SR leukemia; 4% (active) in the assay on RPMI-8226 leukemia; 70.6% in the assay with OVCAR-8 ovarian; 108% with OVCAR-5 ovarian; 86% in the assay on OVCAR-4 ovarian; 97.8% with SK-OV-3 ovarian. In addition, the growth with IGROV1 ovarian is 73%; in the assay with OVCAR-3 ovarian, 92.4%; in the assay on HS 578T breast, 86%; in the assay on NCI/ADR-RES ovarian, 88.4%; in the assay with BT-549 breast it was 67.7%; in the assay on MDA-MB-435 melanoma it was 84.7%. The growth was 91.2% in the assay with SW-620 colon; 64.3% with MCF7 breast; 68.2% in the assay on HCT-116 colon; 110% in the assay with HCC-2998 colon; 95.4% in the assay with KM12 colon.
Take `CC(=O)OCC1O[C@@H](OC(C)=O)[C@@H](NC(=O)NS(=O)(=O)c2ccccc2)C(OC(C)=O)[C@@H]1OC(C)=O` (some centres not stated): the growth in the assay on SR leukemia was 88.9%; in the assay with RPMI-8226 leukemia it was 107%; in the assay with OVCAR-8 ovarian, 113%; with OVCAR-5 ovarian, 108%; in the assay with OVCAR-4 ovarian, 109%; with SK-OV-3 ovarian, 113%. Further, the growth with IGROV1 ovarian was 108%; with OVCAR-3 ovarian, 110%; in the assay on HS 578T breast, 109%; with NCI/ADR-RES ovarian, 113%; in the assay on BT-549 breast, 102%; with MDA-MB-435 melanoma it was 105%. Further, the growth with SW-620 colon is 111%; in the assay with MCF7 breast, 92.6%; in the assay on HCT-116 colon it was 108%; in the assay on HCC-2998 colon, 113%; in the assay on KM12 colon, 105%.
For `CCCCn1c(Cc2ccc(OC)cc2)nc2cc(OC)c(OC)cc2c1=O`, the growth with SR leukemia was 2.75% (active); in the assay on RPMI-8226 leukemia, 26.1%; in the assay on OVCAR-8 ovarian it was 78.2%; in the assay on OVCAR-5 ovarian, 104%; with OVCAR-4 ovarian it was 73.6%; in the assay on SK-OV-3 ovarian, 99.4%. In addition, the growth with IGROV1 ovarian was 81.3%; with OVCAR-3 ovarian, 86.3%; with HS 578T breast, 94.5%; in the assay with NCI/ADR-RES ovarian, 72.5%; with T-47D breast it was 57%; in the assay with MDA-MB-435 melanoma it was 83.7%. For the same molecule, the growth in the assay with SW-620 colon is 92.5%; in the assay with MCF7 breast, 81.3%; in the assay with HCC-2998 colon, 98.1%; in the assay with KM12 colon it was 93.6%.
